# According to PubChem BioAssay (Tox21):
# Several values for one entry are separate records, joined by “and”; a condition that tells them apart may be missing. Equal values may be shown once. Results filed as inconclusive are left out. Entries that show only a call come without a potency. Some structures have more than one record in an assay (separate samples or runs), and their calls can disagree. Activity calls are given as the source filed them. Unless noted, calls come from the whole dose curve; as a rule, active = well fitted curve in the direction sought with a large enough effect in the repeat runs; inconclusive = weak or mixed curves; inactive = no such curve, though single readings can be large; an effect the other way counts as inactive or inconclusive.
# What was measured:
# [1] = qHTS assay to identify small molecule agonists of the RXR signaling pathway - cell viability counter screen (AID 1159529); note: nearly all actives have a fitted effect of over 50% in size; note: potency is the fitted concentration of half-maximal effect; for activity change, negative = cytotoxicity: series mostly up to about 77 µM
# Procedure, shortened: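 RXR-alpha-UAS-bla HEK 293T cells in medium with 2% charcoal-stripped FBS were pre-incubated 5 hr, then compound-treated 16 hr at 37 C. Viability was read by CellTiter-Glo luminescence in the same wells as the beta-lactamase assay, with tetraoctyl ammonium bromide as positive control.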
# [2] = qHTS assay to identify small molecule antagonists of the retinoid acid receptor (RAR) signaling pathway - cell viability counter screen (AID 1159551); note: nearly all actives have a fitted effect of over 35% in size
# Procedure, shortened: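 Cytotoxicity counter screen in C3RL4 cells: 6 h compound exposure with 1 uM retinol (final), viability from cellular ATP by luminescence.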
# [3] = qHTS assay to identify small molecule antagonists of the retinoic acid receptor (RAR) signaling pathway (AID 1159552; note: nearly all actives have a fitted effect of over 50% in size; note: potency is the fitted concentration of half-maximal effect)
# Procedure, shortened: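 Retinol signaling pathway inhibitors screened in C3RL4 RARE-luciferase reporter cells seeded overnight at 37 C, then compounds added with 1 uM (final) retinol as pathway substrate. After 6 hr at 37 C, luciferase luminescence read after 30 min at room temperature.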
# [4] = qHTS assay to identify small molecule agonists of the retinoic acid receptor (RAR) signaling pathway (AID 1159553)
# Procedure, shortened: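 Agonist activity was scored in C3RL4 cells bearing a retinoic acid response element luciferase construct. Cells were treated with compounds for 6 hr at 37 C, and luciferase signal was measured as luminescence.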
# [5] = qHTS assay to identify small molecule antagonists of the estrogen related receptor (ERR) signaling pathway from Tox21 library - cell viability counter screen (AID 1224834); note: nearly all actives have a fitted effect of over 30% in size; note: potency is the fitted concentration of half-maximal effect
# Procedure, shortened: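 Cytotoxicity of test substances is gauged in the same ERR cells used for the antagonist screen, after 17.5 h of compound treatment at 37 C, by CellTiter-Fluor fluorescence measured after 30 min.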
# [6] = molecular target: Luciferin 4-monooxygenase (Photinus pyralis) (UniProt P08659); test: qHTS assay to identify small molecule inhibitors of firefly luciferase (AID 1224835); note: series mostly up to about 120 µM; nearly all actives have a fitted effect of over 25% in size
# Procedure, shortened: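 Quantitative HTS format; KM concentrations of both substrates. Purified P. pyralis FLuc activity quantified from luminescence images.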
# [7] = qHTS assay to identify small molecule agonists of the constitutive androstane receptor (CAR) signaling pathway - cell viability counter screen (AID 1224836); note: series mostly up to about 92 µM; nearly all actives have a fitted effect of over 45% in size
# Procedure, shortened: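 HepG2 cells stably carrying hCAR and a CYP2B6-2.2kb reporter; 15-concentration compounds plus PK11195 (final 0.75 uM), 23 hr at 37 C/5% CO2. Viability read by CellTiter-Fluor fluorescence.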
# [8] = qHTS assay to identify small molecule antagonists of the constitutive androstane receptor (CAR) signaling pathway - cell viability counter screen (AID 1224837); note: series mostly up to about 92 µM; nearly all actives have a fitted effect of over 45% in size
# Procedure, shortened: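 Multiplexed cytotoxicity read-out for the CAR antagonist screen: double-stable HepG2-CYP2B6-hCAR cells co-treated with 50 nM CITCO (final) and compound over 15 concentrations, incubated 23 hr, then assessed by CellTiter-Fluor fluorescence.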
# [9] = molecular target: Nuclear receptor subfamily 1 group I member 3 (Homo sapiens) (UniProt Q14994); test: qHTS assay to identify small molecule antagonists of the constitutive androstane receptor (CAR) signaling pathway (AID 1224838); note: nearly all actives have a fitted effect of over 40% in size; note: potency is the fitted concentration of half-maximal effect
# Procedure, shortened: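 Compounds were titrated across 15 concentrations onto HepG2 cells double-stably expressing hCAR and a CYP2B6-2.2kb reporter, together with 50 nM CITCO (final). After 24 h at 37 C, luciferase activity was measured by luminescence.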
# [10] = qHTS assay to identify small molecule antagonists of the estrogen related receptor signaling pathway with the pleiotropic PPARgamma coactivator (PGC) from Tox21 10K library - cell viability counter screen (AID 1224840; active = well fitted cell-killing curve with a large enough effect in the repeat runs, not every such curve was filed as active; note: nearly all actives have a fitted effect of over 40% in size)
# Procedure, shortened: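 Step one, plate 2,000 PGC/ERR cells per well; step two, incubate 6 h at 37 C/5% CO2; step three, pin-transfer compounds; step four, incubate 17.5 h; step five, add CellTiter-Fluor and read fluorescence after 30 min.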
# [11] = qHTS assay to identify small molecule antagonists of the estrogen related receptor signaling pathway with the pleiotropic PPARgamma coactivator (PGC) from Tox21 10K library (AID 1224841; call rule not given here; note: actives are mostly falling curves and most rising ones were filed inactive; nearly all actives have a fitted effect of over 50% in size; note: potency is the fitted concentration of half-maximal effect; for activity, negative = inhibition: series mostly up to about 92 µM)
# Procedure, shortened: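 Antagonism in this quantitative HTS is taken from loss of luciferase signal in PGC/ERR cells. Cells (2,000/well) are treated with compounds in DMSO after a 6 h settling period and read by One-Glo luminescence after 18 h.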
# [12] = qHTS assay to identify small molecule agonists of the estrogen related receptor signaling pathway with the pleiotropic PPARgamma coactivator (PGC) from Tox21 10K library (AID 1224842); note: nearly all actives have a fitted effect of over 15% in size
# Procedure, shortened: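 PGC/ERR reporter cells (NTP line) were seeded 2,000 per well, rested 6 h at 37 C/5% CO2, then pin-dosed with compounds in DMSO for 18 h at 37 C; luciferase read by One-Glo luminescence after 30 min at room temperature.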
# [13] = qHTS assay to identify small molecule antagonists of the estrogen related receptor (ERR) signaling pathway - cell viability counter screen (AID 1224818);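 note: series mostly up to about 46 µM; viability measured after 17.5 h of compound exposure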
# Procedure, shortened: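 Cells carrying the ERR pathway reporter were seeded and incubated for 6 hours before compound addition. After a 17.5-hour exposure at 37 C, live-cell protease activity was measured by CellTiter-Fluor fluorescence following 30 minutes of incubation.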
# [14] = qHTS assay to identify small molecule antagonists of the estrogen related receptor signaling pathway with the pleiotropic PPARgamma coactivator (PGC) cell viability counter screen (AID 1224822;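 note: series mostly up to about 46 µM; viability read after 17.5 h compound exposure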)
# Procedure, shortened: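 Seed PGC/ERR cells (2,000/well); incubate 6 h at 37 C/5% CO2; pin-transfer compounds in DMSO; incubate 17.5 h at 37 C; add CellTiter-Fluor; after 30 min read fluorescence.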
# [15] = molecular target: Nuclear receptor subfamily 1 group I member 3 (Homo sapiens) (UniProt Q14994); test: qHTS assay to identify small molecule agonists of the constitutive androstane receptor (CAR) signaling pathway (AID 1224839); note: nearly all actives have a fitted effect of over 15% in size; note: potency is the fitted concentration of half-maximal effect;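 for activation: HepG2 cells stably carrying human CAR and a CYP2B6 luciferase reporter; series mostly up to about 92 µM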
# Procedure, shortened: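 HepG2 cells stably co-transfected with hCAR and a CYP2B6-2.2kb luciferase reporter; compounds at 15 concentrations with 0.75 uM PK11195 present. After 24 hr at 37 C, luciferase read by ONE-Glo luminescence.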
# [16] = qHTS assay to identify small molecule antagonists of the estrogen related receptor (ERR) signaling pathway (AID 1224819;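 note: luminescence from an ERR-driven luciferase reporter measured with One-Glo reagent; series mostly up to about 46 µM; nearly all actives have a fitted effect of over 50% in size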)
# Procedure, shortened: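 Compounds dissolved in DMSO were pin-transferred onto ERR cells that had been plated 6 h earlier, and cells were then incubated 18 h at 37 C; signal was luciferase luminescence via One-Glo.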
# [17] = qHTS assay to identify small molecule agonists of the estrogen related receptor (ERR) signaling pathway (AID 1224820)
# Procedure, shortened: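 Quantitative HTS of the LOPAC library used NTP ERR reporter cells treated 18 h at 37 C. Signal is luminescence after One-Glo addition and a 30 min room-temperature incubation.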
# [18] = tested on: estrogen-related receptor alpha (ERRalpha) with PGC-1alpha coactivator, human; test: qHTS assay to identify small molecule antagonists of the estrogen related receptor signaling pathway with the pleiotropic PPARgamma coactivator (PGC) (AID 1224821; calls by dose curve)
# Procedure, shortened: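 Quantitative HTS for antagonism: PGC/ERR cells received compounds after 6 h attachment and were incubated 18 h at 37 C, with luminescence (One-Glo) as the endpoint.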
# [19] = qHTS assay to identify small molecule agonists of the estrogen related receptor signaling pathway with the pleiotropic PPARgamma coactivator (PGC) (AID 1224823)
# Procedure, shortened: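 Cell-based luciferase assay in the NTP-supplied PGC/ERR line, 2,000 cells/well; 18 h compound exposure at 37 C, luminescence after One-Glo.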
# Chain of Nuclear receptor subfamily 1 group I member 3 (Homo sapiens) (Q14994 whole entry, looked up): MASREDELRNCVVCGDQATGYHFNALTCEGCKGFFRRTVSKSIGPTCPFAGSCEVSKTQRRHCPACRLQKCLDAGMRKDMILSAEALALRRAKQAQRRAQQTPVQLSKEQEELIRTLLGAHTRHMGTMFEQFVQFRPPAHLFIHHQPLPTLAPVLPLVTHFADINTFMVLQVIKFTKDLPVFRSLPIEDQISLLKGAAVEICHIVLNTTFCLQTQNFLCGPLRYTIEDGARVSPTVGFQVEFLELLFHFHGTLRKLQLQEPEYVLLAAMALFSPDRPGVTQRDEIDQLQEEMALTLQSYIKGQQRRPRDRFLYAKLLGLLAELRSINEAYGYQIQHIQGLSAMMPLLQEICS
# Chain of Luciferin 4-monooxygenase (Photinus pyralis) (P08659 whole entry, looked up): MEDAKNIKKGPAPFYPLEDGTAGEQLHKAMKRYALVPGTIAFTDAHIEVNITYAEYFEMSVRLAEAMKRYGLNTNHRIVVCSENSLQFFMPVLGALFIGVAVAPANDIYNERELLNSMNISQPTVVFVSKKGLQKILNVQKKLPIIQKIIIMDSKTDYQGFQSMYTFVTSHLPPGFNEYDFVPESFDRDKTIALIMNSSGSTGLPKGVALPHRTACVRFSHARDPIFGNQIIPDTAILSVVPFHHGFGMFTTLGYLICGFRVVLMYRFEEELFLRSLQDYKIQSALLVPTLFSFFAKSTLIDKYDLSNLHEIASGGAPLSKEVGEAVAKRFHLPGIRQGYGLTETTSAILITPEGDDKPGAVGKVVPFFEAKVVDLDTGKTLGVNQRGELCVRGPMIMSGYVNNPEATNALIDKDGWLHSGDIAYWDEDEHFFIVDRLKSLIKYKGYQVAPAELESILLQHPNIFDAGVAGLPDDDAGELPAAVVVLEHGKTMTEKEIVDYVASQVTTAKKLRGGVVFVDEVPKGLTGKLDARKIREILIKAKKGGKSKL
compound,measurement,setting,value
COC(C)(C)CCC[C@H](C)C/C=C/C(C)=C/C(=O)OC(C)C,Potency,[1],inactive
same,Potency,[2],inactive
same,Potency,[3],inactive
same,Potency,[4],inactive
same,Potency,[5],inactive
same,Potency,[6],inactive
same,Potency,[7],inactive
same,Potency,[8],inactive
same,Potency,[9],inactive
same,Potency,[10],inactive
same,Potency,[11],inactive
same,Potency,[12],inactive
CC(C)(C)C(O)C(Oc1ccc(Cl)cc1)n1cncn1 (centres undefined),Potency,[1],inactive
same,Potency,[2],inactive
same,outcome,[13],inactive
same,Potency,[14],inactive
same,Potency,[6],inactive
same,Potency,[8],inactive
same,Potency,[9],inactive
same,Potency,[10],inactive
CCCCCCCCOC(=O)c1ccc(C(=O)OCCCCCCCC)c(C(=O)OCCCCCCCC)c1,Potency,[1],inactive
same,Potency,[2],inactive
same,Potency,[4],inactive
same,Potency,[5],inactive
same,Potency,[6],inactive
same,Potency,[7],inactive
same,Potency,[8],inactive
same,Potency,[9],inactive
same,Potency,[10],inactive
C#CCOC(C(=O)OCCN(C)C)(c1ccccc1)c1ccccc1,Potency,[1],inactive
same,Potency,[2],inactive
same,Potency,[4],inactive
same,Potency,[5],inactive
same,Potency,[6],inactive
same,Potency,[7],inactive
same,Potency,[8],inactive
same,Potency,[9],inactive
same,Potency,[10],inactive
O=Cc1ccc2c(c1)OCO2,Potency,[1],inactive
same,Potency,[2],inactive
same,Potency,[3],inactive
same,Potency,[4],inactive
same,Potency,[5],inactive
same,Potency,[6],inactive
same,Potency,[7],inactive
same,Potency,[8],inactive
same,Potency,[10],inactive
O=S1OC[C@@H]2[C@H](CO1)[C@]1(Cl)C(Cl)=C(Cl)[C@@]2(Cl)C1(Cl)Cl (some centres undefined),Potency,[1],49 µM (active)
same,Potency,[2],inactive
same,Potency,[3],inactive
same,Potency,[6],inactive
same,Potency,[7],inactive
same,Potency,[8],inactive
same,Potency,[9],inactive
same,Potency,[15],27.3 µM (active)
CC(C)(CCl)C(=O)Cl,Potency,[1],inactive
same,Potency,[2],inactive
same,Potency,[3],inactive
same,Potency,[5],inactive
same,Potency,[6],inactive
same,Potency,[7],inactive
same,Potency,[8],inactive
same,Potency,[9],inactive
same,Potency,[10],inactive
CO[C@@H]1[C@H](OC(=O)NC(=O)CCl)CC[C@]2(CO2)[C@H]1[C@@]1(C)O[C@@H]1CC=C(C)C,"activity change, negative = cytotoxicity",[1],-19.4% [at 15.8 µM] (inactive)
same,"activity change, negative = cytotoxicity",[2],2.96% [at 19 µM] (inactive)
same,"activity, negative = inhibition",[3],1.57% [at 19 µM] (inactive)
same,Potency,[4],inactive
same,"viability change, negative = cytotoxic",[5],-3.88% [at 19 µM] (inactive)
same,"activity change, negative = inhibition",[6],2.04% [at 23.6 µM] (inactive)
same,"viability change, negative = cytotoxic",[7],-5.35% [at 19 µM] (inactive)
same,"activity change, negative = cytotoxicity",[8],-18.3% [at 19 µM] (inactive)
same,activation,[15],-1.38% [at 19 µM] (inactive)
same,"viability change, negative = cytotoxic",[10],-8.92% [at 19 µM] (inactive)
same,activation,[12],-7.49% [at 19 µM] (inactive)
NS(=O)(=O)C(F)(F)C(F)(F)C(F)(F)C(F)(F)C(F)(F)C(F)(F)C(F)(F)C(F)(F)F,Potency,[1],inactive
same,Potency,[2],inactive
same,Potency,[4],inactive
same,Potency,[6],inactive
same,Potency,[7],inactive
same,Potency,[8],inactive
same,Potency,[9],inactive
same,Potency,[15],inactive
same,Potency,[10],inactive
same,Potency,[11],inactive
CCCCOC(=O)c1ccccc1C(=O)OCc1ccccc1,Potency,[1],inactive
same,Potency,[2],inactive
same,Potency,[3],inactive
same,outcome,[13],inactive
same,outcome,[16],inactive
same,outcome,[17],inactive
same,Potency,[18],inactive
same,Potency,[14],inactive
same,outcome,[19],inactive
same,Potency,[5],inactive
same,Potency,[6],inactive
same,Potency,[7],inactive
same,Potency,[8],inactive
same,Potency,[9],inactive
same,Potency,[15],54.5 µM (active)
same,Potency,[10],inactive
same,Potency,[11],inactive
same,Potency,[12],inactive
O=C(CCl)c1ccc(Cl)cc1Cl,Potency,[1],inactive and 13.4 µM (active)
same,Potency,[2],inactive
same,Potency,[3],1.88 µM (active)
same,Potency,[5],inactive and 21.1 µM (active)
same,Potency,[6],inactive
same,Potency,[7],inactive
same,Potency,[8],inactive
same,Potency,[9],13.3 µM (active)
same,Potency,[15],inactive
same,Potency,[10],inactive
same,Potency,[12],inactive
CCO[C@H]1O[C@@H]2OC3(C)CC[C@H]4[C@H](C)CC[C@@H]([C@H]1C)[C@@]24OO3,Potency,[1],inactive
same,Potency,[2],inactive
same,Potency,[4],inactive
same,Potency,[6],inactive
same,Potency,[7],inactive
same,Potency,[9],inactive
same,Potency,[15],4.22 µM (active)
same,Potency,[10],inactive
same,Potency,[11],0.668 µM (active)
same,Potency,[12],inactive
